High-throughput results (PubChem)
mHTT CaM bind: mutant huntingtin-calmodulin interaction inhibitors – biochemical, AlphaScreen, primary screen; P42858; AlphaScreen His-mHTT/GST-CaM binding, luminescence; inhibition, % at 15 µM; 3.6% of 190,000 active; AID 1671202, 2021;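 further: 0% = both proteins with DMSO and 100% = one protein alone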
Pf apPOL block: Pf-apPOL inhibitors, biochemical, fluorescence; Plasmodium falciparum apicoplast DNA polymerase (apPOL); Recombinant Pf-apPOL, molecular beacon fluorescence, 1.5 h; inhibition, % at 10 µM; 0.25% of 210,000 active
An asterisk follows results filed as active. Shown are actives, neighbours in structure and some others; about 3.6% of the full set was active somewhere. No stated cut-off is given here; in the data, active means inhibition above about 50%; inactive means the rest.

How did O=C(COc1ccc(Cl)cc1)N1CCN(c2nc(CN3CCCCC3)cs2)CC1 do in these assays?
mHTT CaM bind: 50*; Pf apPOL block: -3

What do the screens show for `COc1cccc(/C=C2\SC(=O)N(CNc3ccc(I)cc3)C2=O)c1`?
mHTT CaM bind: 7; Pf apPOL block: -9

How did c1ccc(Nc2nc(N3CCCCC3)nc(N3CCNCC3)n2)cc1 do in these assays?
mHTT CaM bind: 16; Pf apPOL block: 0

How did Cc1ccc(NS(=O)(=O)c2ccccc2[N+](=O)[O-])cc1C do in these assays?
mHTT CaM bind: 12; Pf apPOL block: 51*

How did CN(C)c1ccc(/C=C/C=C/c2cccc[n+]2C)cc1 do in these assays?
mHTT CaM bind: 46; Pf apPOL block: 7

How did CC(C)n1c(Sc2nncn2C)nc2c1c(=O)n(C)c(=O)n2C do in these assays?
mHTT CaM bind: 0; Pf apPOL block: 0

How did COc1ccc(-c2c(C)oc3cc(O)ccc3c2=O)cc1OC do in these assays?
mHTT CaM bind: 3; Pf apPOL block: -5

How did O=C(NCCCc1ccccc1)C1CCCN(c2cnn(Cc3ccccc3)c(=O)c2)C1 (stereo not given) do in these assays?
mHTT CaM bind: 15; Pf apPOL block: -4

How did C=C(C)COc1ccc2cc(-c3ccc(OC)c(OC)c3)c(=O)oc2c1 do in these assays?
mHTT CaM bind: -51; Pf apPOL block: -3

How did CCCC(=O)Nc1ccc(NC(=O)COc2ccc(Cl)cc2Cl)cc1 do in these assays?
mHTT CaM bind: 9; Pf apPOL block: 6

How did Cc1ccc(-c2nnc(N3CCC(C(=O)NCc4ccc(C)o4)CC3)o2)cc1 do in these assays?
mHTT CaM bind: 5; Pf apPOL block: -3

Results for Cc1ccc(Cl)cc1N1CCN(CC(O)c2ccc3c(c2)CCN3)CC1 (stereo not given) ?
mHTT CaM bind: 71*; Pf apPOL block: -4

Results for COc1ccc(C(=O)N2CC(=O)Nc3ccc(Cl)cc3C2c2ccc(F)cc2)cc1OC (stereo not given) ?
mHTT CaM bind: 71*; Pf apPOL block: -10

How did CN(CCc1ccccn1)C(=O)c1cc2nc(-c3ccc4c(c3)OCO4)cc(C(F)(F)F)n2n1 do in these assays?
mHTT CaM bind: 2; Pf apPOL block: -1

Results for CCn1c(N2CCC(C(=O)Nc3ccc(OC)c(OC)c3)CC2)cc(=O)n(C)c1=O ?
mHTT CaM bind: 62*; Pf apPOL block: -1

Results for O=C(c1ccc(Cl)c(Cl)c1)N1CCC(=O)N([C@H](COCc2cccc(C(F)(F)F)c2)Cc2ccccc2)CC1 ?
mHTT CaM bind: 100*; Pf apPOL block: -4

Results for CN(C)c1ccc(C2C(C#N)=C(N)N(c3ccc(Cl)cc3)C3=C2C(=O)CCC3)cc1 (stereo not given) ?
mHTT CaM bind: 99*; Pf apPOL block: -4

How did CC(C)c1ccccc1NC(=O)Cc1csc(Nc2ncccn2)n1 do in these assays?
mHTT CaM bind: 2; Pf apPOL block: -3

Results for COc1cc(OC)c(OC)cc1C=C1Oc2c(ccc(O)c2CN2CCCC(C)C2)C1=O (stereo not given) ?
mHTT CaM bind: 51*; Pf apPOL block: -1

What do the screens show for `O=C1C=CC(=NS(=O)(=O)c2ccccc2)C=C1Br`?
mHTT CaM bind: 57*; Pf apPOL block: -5

What do the screens show for `Cc1c(C#N)sc2nc(-c3ccccc3)nc(N=CN(C)C)c12`?
mHTT CaM bind: -4; Pf apPOL block: -4

Results for CCCN1C(=O)Cc2ccccc2C1C(=O)NCc1ccccc1OC (stereo not given) ?
mHTT CaM bind: -1; Pf apPOL block: 0

Results for Oc1cccc(C=Nc2c(-c3ccco3)nc3ccccn23)c1 ?
mHTT CaM bind: 49; Pf apPOL block: 8

Results for N#CC1=C(N)N(c2ccc(Br)cc2)C2=C(C(=O)CCC2)C1c1ccc2c(c1)OCO2 (stereo not given) ?
mHTT CaM bind: 4; Pf apPOL block: 14

How did Cn1c(N2CCC(C(=O)N3CCN(c4ccccn4)CC3)CC2)cc(=O)n(C)c1=O do in these assays?
mHTT CaM bind: 29; Pf apPOL block: -4

How did O=C1CSC(c2cn(-c3ccccc3)nc2-c2ccccc2)N1Cc1cccnc1 (stereo not given) do in these assays?
mHTT CaM bind: 30; Pf apPOL block: -4

Results for Cc1cc(C)cc(NC(=O)c2csc(-c3ccc(C)n3C)n2)c1 ?
mHTT CaM bind: 3; Pf apPOL block: -9

Results for O=C(c1ccc(SCc2cccnc2)c([N+](=O)[O-])c1)N1CCCCCC1 ?
mHTT CaM bind: 13; Pf apPOL block: 3

Results for COCC(=O)N1CCc2c(c(C(=O)NCc3ccc(Cl)cc3)nn2C)C1 ?
mHTT CaM bind: 18; Pf apPOL block: -1

What do the screens show for `CCN(CC)CCCNC(=O)c1cn(C2CCCCC2)c(=O)c2c1c1ccccc1n2C`?
mHTT CaM bind: 4; Pf apPOL block: -3

How did COc1cccc(C2=CC(c3cc(OC)c(OC)c(OC)c3)n3ncnc3N2)c1 (stereo not given) do in these assays?
mHTT CaM bind: 28; Pf apPOL block: 14
